# Values joined by “and” are separate entries in the source; they are usually repeats but may differ in a detail not shown here. Equal entries are not always repeated. Results filed as inconclusive are left out. A structure can be active in one record and inactive in another. Active and inactive are the calls of the source. The calls were made as follows: active = hit-call score of the fitted dose curve at least 0.9, where 1 is the maximum; inconclusive = response in the unintended direction; inactive = score below 0.9.
# Biological target: Estrogen receptor beta (Homo sapiens) (UniProt Q92731)
# Experiment: OT_ER_ERbERb_0480: Odyssey Thera (OT) 8-hour HEK293T Protein-Complementation Assay for Estrogen Receptor-beta/-beta Homodimer (AID 2283357);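 also: active means signal gain over DMSO baseline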
# How it was run: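 Homodimerization of ER-beta LBD measured by protein-fragment complementation in HEK293T; 8 h dosing; fixed, Draq5 counterstain; fluorescence intensity gain over DMSO baseline, positive fitting direction; laser scanning cytometry.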
# Estrogen receptor beta (Homo sapiens), sequence (Q92731 whole entry, looked up): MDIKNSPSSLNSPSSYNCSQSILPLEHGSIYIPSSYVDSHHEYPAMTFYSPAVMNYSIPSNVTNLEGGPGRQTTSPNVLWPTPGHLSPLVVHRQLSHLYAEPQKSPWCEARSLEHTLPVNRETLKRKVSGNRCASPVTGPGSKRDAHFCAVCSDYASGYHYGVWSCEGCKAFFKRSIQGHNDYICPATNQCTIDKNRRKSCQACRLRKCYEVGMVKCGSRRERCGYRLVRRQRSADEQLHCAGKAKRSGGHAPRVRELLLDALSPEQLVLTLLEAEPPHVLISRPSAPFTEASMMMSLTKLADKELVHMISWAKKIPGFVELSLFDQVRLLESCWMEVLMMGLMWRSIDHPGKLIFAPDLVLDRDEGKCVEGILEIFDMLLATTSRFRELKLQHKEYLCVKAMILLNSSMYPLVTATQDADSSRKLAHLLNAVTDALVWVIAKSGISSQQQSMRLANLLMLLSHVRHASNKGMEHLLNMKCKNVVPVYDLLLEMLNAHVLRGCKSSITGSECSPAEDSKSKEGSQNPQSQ
SMILES,AC50,outcome
OC1CCC(C2CCCCC2)CC1 (stereo not given),25.6 µM (active) and 31.9 µM (active) and 26.9 µM (active),inactive
CN1CCC[C@H]1c1cccnc1,,inactive
Oc1cccc(O)c1,,inactive
N#C[C@@H]1CC(F)(F)CN1C(=O)CNC1CC2CCC(C1)N2c1ncccn1 (stereo not given in full),,inactive
C[C@@H]1C[C@H]2[C@@H]3CCC4=CC(=O)C=C[C@]4(C)[C@@]3(F)[C@@H](O)C[C@]2(C)[C@@]1(O)C(=O)COP(=O)(O)O,,inactive
CCc1nn(C2CCCCC2)c2cc(C3(C#N)CCC(C(=O)O)CC3)ccc12 (stereo not given),,inactive
CN(C)C=O,,inactive
CCCCCCCCCCCCc1ccccc1S(=O)(=O)O,,inactive
OCCC(F)(F)C(F)(F)C(F)(F)C(F)(F)C(F)(F)C(F)(F)F,,inactive
CC(=O)CC(C)(C)O,,inactive
CCc1ccc(CCOc2ccc(CC3SC(=O)NC3=O)cc2)nc1 (stereo not given),,inactive
CCCOC(=O)c1ccc(O)cc1,7.31 µM (active),
CC(C)(C)CC(C)(C)c1ccc(O)c(-n2nc3ccccc3n2)c1,,inactive
CCCCCCCCOC(=O)CCCCCCCCC(=O)OCCCCCCCC,,inactive
c1ccc2c(c1)Cc1ccccc1-2,,inactive
CC(C)(C)c1cc(C(C)(C)C)c(O)c(C(C)(C)C)c1,29.3 µM (active),
CCCCCCCCCCCCCCCS(=O)(=O)Oc1ccccc1,,inactive
CCCCC(CC)COC(=O)CCCCC(=O)OCc1ccccc1 (stereo not given),,inactive
C#C[C@]1(O)CC[C@H]2[C@@H]3CCC4=CC(=O)CC[C@@H]4[C@H]3CC[C@@]21C,25.7 µM (active) and 31.6 µM (active) and 17.8 µM (active),inactive
O=C(O)Cc1cc(I)c(Oc2cc(I)c(O)c(I)c2)c(I)c1,,inactive
NC(=O)N(O)[C@@H]1C=C[C@H](Oc2cccc(Oc3ccc(F)cc3)c2)C1,50 µM (active),
COc1ccc([N+](=O)[O-])cc1N,,inactive
OCCC(F)(F)C(F)(F)C(F)(F)C(F)(F)C(F)(F)C(F)(F)C(F)(F)C(F)(F)F,,inactive
CCCCCCCCCCCCN1CCCC1=O,,inactive

# Biological target: Retinoic acid receptor alpha (Homo sapiens) (UniProt P10276)
# Experiment: NVS_NR_hRAR_Antagonist: NovaScreen (NVS) Nuclear Receptor Binding Assay for human Retinoic Acid Alpha Receptor Antagonism (RAR) (AID 2283358)
# How it was run: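 Read-out: time-resolved FRET binding signal, 2 h post-dose, cell-free extracted protein. Antagonism scored as signal loss versus DMSO negative control. Primary single-concentration screen at 25 uM in duplicate; concentration series for actives.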
# Retinoic acid receptor alpha (Homo sapiens), sequence (P10276 whole entry, looked up): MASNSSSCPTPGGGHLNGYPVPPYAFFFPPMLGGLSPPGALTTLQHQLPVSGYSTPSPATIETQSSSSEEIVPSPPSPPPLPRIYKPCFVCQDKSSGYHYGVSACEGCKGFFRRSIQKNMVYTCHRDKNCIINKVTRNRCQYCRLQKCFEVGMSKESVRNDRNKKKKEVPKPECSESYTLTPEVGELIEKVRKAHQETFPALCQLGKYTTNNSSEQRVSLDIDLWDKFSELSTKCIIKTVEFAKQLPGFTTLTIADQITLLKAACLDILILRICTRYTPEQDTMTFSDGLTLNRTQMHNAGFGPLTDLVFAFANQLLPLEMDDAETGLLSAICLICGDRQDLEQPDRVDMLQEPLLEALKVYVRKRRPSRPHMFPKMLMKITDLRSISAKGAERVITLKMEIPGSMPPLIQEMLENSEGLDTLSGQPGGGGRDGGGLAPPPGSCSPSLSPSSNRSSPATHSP
SMILES,outcome,AC50
N#C[C@@H]1CC(F)(F)CN1C(=O)CNC1CC2CCC(C1)N2c1ncccn1 (stereo not given in full),inactive,
CCCCCCCCCCCCc1ccccc1S(=O)(=O)O,,19 µM (active)
c1ccc2c(c1)Cc1ccccc1-2,inactive,
O=C(O)Cc1cc(I)c(Oc2cc(I)c(O)c(I)c2)c(I)c1,inactive,

# — PubChem BioAssay (EPA / NIEHS)
